Assay [1] in a line: NCI Yeast Anticancer Drug Screen. Data for the rad50 strain (AID 155).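 Note: 0% = growth of vehicle-only cultures of the same strain.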 The conditions noted are these: S. cerevisiae rad50 strain growth inhibition, stronger effect = higher value. The essentials:
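A DNA repair-deficient yeast mutant serves as the test organism; compound-induced growth inhibition is calculated against vehicle-treated cells.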

Assay [2] in a line: NCI Yeast Anticancer Drug Screen. Data for the mec2-1 strain (AID 157). The note with it: S. cerevisiae mec2-1 strain, stronger effect = higher value. An outline of the steps: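 Strain: mec2-1 (DNA repair/cell cycle alteration). Compound exposure, then growth measured; inhibition expressed relative to vehicle.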
Assay [3] is described as follows: NCI Yeast Anticancer Drug Screen. Data for the sgs1 mgt1 strain (AID 161).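 Note: 0% = growth of cultures given vehicle only.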 The note with it: S. cerevisiae sgs1 mgt1 strain, stronger effect = higher value. An outline of the steps:
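Genetically altered yeast, compound exposure, growth inhibition relative to vehicle.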

The nature of assay [4]: NCI Yeast Anticancer Drug Screen. Data for the cln2 rad14 strain (AID 165).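 Note: 0% = growth equal to vehicle treated cultures.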 The note with it: S. cerevisiae cln2 rad14 strain, stronger effect = higher value. An outline of the steps: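 Compounds are applied to the cln2 rad14 yeast strain, and growth is then compared with that of vehicle-treated cultures to give inhibition.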
The nature of assay [5]: NCI Yeast Anticancer Drug Screen. Data for the bub3 strain (AID 167). The conditions noted are these: S. cerevisiae bub3 mutant strain, stronger effect = higher value. The essentials:
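Inhibition values come from growth of compound-treated mutant yeast normalised to vehicle-treated controls.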

A short description of assay [6]: NCI Yeast Anticancer Drug Screen. Data for the mlh1 rad18 strain (AID 175). The conditions noted are these: S. cerevisiae mlh1 rad18 strain growth inhibition, stronger effect = higher value. An outline of the steps:
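Read-out is yeast growth inhibition, calculated against vehicle-only controls. The compound was applied to a strain engineered with DNA damage repair alterations.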

The mark [7] stands for this setting: at 5.0 µM (retest, dose inferred, filed as 0.5).
Where [8] appears, read: at 50.0 µM (retest, dose inferred, filed as 5.0).

Several values for one entry are separate records, joined by “and”; a condition that tells them apart may be missing. Identical values can stand only once. This is part of a sample that, as a whole, favours compounds with a hit. Of some 79,000 tested, about 15% had one in any assay. A structure can be active in one record and inactive in another. Activity calls are given as the source filed them. Cut-off read from the data, not from the text of the source: active = growth inhibition above about 70%; inactive = the rest.

For `CCN(CC)C(=S)Sc1nc2ccccc2s1`, the growth inhibition in assay [1] (setting [7]) was -3% (inactive); in assay [1] (setting [8]), 88% (active); in assay [1] (at 50.0 µM), 34.2% (inactive); in assay [2] (setting [7]), -2% (inactive); in assay [2] (setting [8]), 87% (active); in assay [2] (at 50.0 µM), -12.1% (inactive). Besides, the growth inhibition in assay [3] (setting [7]) is 0% (inactive); in assay [3] (setting [8]) it was 95% (active); in assay [3] (at 50.0 µM), 16.7% (inactive); in assay [4] (setting [7]), -7% (inactive); in assay [4] (setting [8]), 13% (inactive); in assay [4] (at 50.0 µM) it was -54.5% (inactive). In addition, the growth inhibition was 24% (inactive) in assay [5] (setting [7]); 91% (active) in assay [5] (setting [8]); 68.1% (inactive) in assay [5] (at 50.0 µM); 5% (inactive) in assay [6] (setting [7]); 63% (inactive) in assay [6] (setting [8]); 18.4% (inactive) in assay [6] (at 50.0 µM).

On to `COc1cc(O)c2c(c1)C(=O)c1cc3c(c(O)c1C2=O)C(OC1OC(C)C(OC)C(O)C1OC)C(OC)C(C)(O)C3=O` (centres undefined), for which the growth inhibition was 81% (active) in assay [1] (setting [7]); 98% (active) in assay [1] (setting [8]); 98.8% (active) and 90.6% (active) in assay [1] (at 50.0 µM); 24% (inactive) in assay [2] (setting [7]); 98% (active) in assay [2] (setting [8]); 99.2% (active) and 93% (active) in assay [2] (at 50.0 µM). The growth inhibition was 20% (inactive) in assay [3] (setting [7]); 98% (active) in assay [3] (setting [8]); 99.5% (active) and 92.3% (active) in assay [3] (at 50.0 µM); 22% (inactive) in assay [4] (setting [7]); 98% (active) in assay [4] (setting [8]); 98.3% (active) and 89.2% (active) in assay [4] (at 50.0 µM). Also, the growth inhibition is -6% (inactive) in assay [5] (setting [7]); 98% (active) in assay [5] (setting [8]); 99% (active) and 90.5% (active) in assay [5] (at 50.0 µM); 29% (inactive) in assay [6] (setting [7]); 96% (active) in assay [6] (setting [8]); 99.2% (active) and 90.9% (active) in assay [6] (at 50.0 µM).

Regarding `COC(=O)C1c2cc3c(cc2C(OC2OC(C)C(OC)C(C)(OC)C2OC)CC1(C)O)C(=O)c1c(O)cc2c(c1C3=O)OC1OC2(C)C(O)C([N+](C)(C)[O-])C1O` (centres undefined), the growth inhibition was 7% (inactive) in assay [1] (setting [7]); 65% (inactive) in assay [1] (setting [8]); 70.4% (active) in assay [1] (at 50.0 µM); 3% (inactive) in assay [2] (setting [7]); 8% (inactive) in assay [2] (setting [8]); 61.4% (inactive) in assay [2] (at 50.0 µM). The growth inhibition was -2% (inactive) in assay [3] (setting [7]); 27% (inactive) in assay [3] (setting [8]); 65.8% (inactive) in assay [3] (at 50.0 µM); 24% (inactive) in assay [4] (setting [7]); 39% (inactive) in assay [4] (setting [8]); 47.6% (inactive) in assay [4] (at 50.0 µM). Also, the growth inhibition in assay [5] (setting [7]) is -10% (inactive); in assay [5] (setting [8]) it was 31% (inactive); in assay [5] (at 50.0 µM), 74.8% (active); in assay [6] (setting [7]) it was -8% (inactive); in assay [6] (setting [8]), 57% (inactive); in assay [6] (at 50.0 µM), 54.5% (inactive).

On to `COc1ccc2c(c1)c[n+](C)c1c3cc(OC)c(OC)cc3ccc21`, for which the growth inhibition is 17% (inactive) in assay [1] (setting [7]); 23% (inactive) in assay [1] (setting [8]); 5.2% (inactive) and 37.6% (inactive) in assay [1] (at 50.0 µM); 23% (inactive) in assay [2] (setting [7]); 20% (inactive) in assay [2] (setting [8]); 2.8% (inactive) and 35.4% (inactive) in assay [2] (at 50.0 µM). Besides, the growth inhibition in assay [3] (setting [7]) is -21% (inactive); in assay [3] (setting [8]), 47% (inactive); in assay [3] (at 50.0 µM), 43.2% (inactive) and 48.9% (inactive); in assay [4] (setting [7]), -12% (inactive); in assay [4] (setting [8]), -8% (inactive); in assay [4] (at 50.0 µM), 34.6% (inactive) and 13.8% (inactive). Also, the growth inhibition is 8% (inactive) in assay [5] (setting [7]); 61% (inactive) in assay [5] (setting [8]); 25.9% (inactive) and 19.1% (inactive) in assay [5] (at 50.0 µM); 16% (inactive) in assay [6] (setting [7]); 19% (inactive) in assay [6] (setting [8]); -19.9% (inactive) and 32.5% (inactive) in assay [6] (at 50.0 µM).

On to `O=C(O)C#CC(=O)O`, for which the growth inhibition is 22% (inactive) in assay [1] (setting [7]); 76% (active) in assay [1] (setting [8]); 76.2% (active) and 1.25% (inactive) in assay [1] (at 50.0 µM); 20% (inactive) in assay [2] (setting [7]); 20% (inactive) in assay [2] (setting [8]); 85.7% (active) and -6.9% (inactive) in assay [2] (at 50.0 µM). The growth inhibition was 28% (inactive) in assay [3] (setting [7]); 63% (inactive) in assay [3] (setting [8]); 76.2% (active) and 12.3% (inactive) in assay [3] (at 50.0 µM); 31% (inactive) in assay [4] (setting [7]); 30% (inactive) in assay [4] (setting [8]); 17.6% (inactive) and 1.65% (inactive) in assay [4] (at 50.0 µM). In addition, the growth inhibition in assay [5] (setting [7]) is 26% (inactive); in assay [5] (setting [8]) it was 38% (inactive); in assay [5] (at 50.0 µM) it was 60% (inactive) and -7.7% (inactive); in assay [6] (setting [7]), 35% (inactive); in assay [6] (setting [8]), 60% (inactive); in assay [6] (at 50.0 µM), 75.5% (active) and 15.1% (inactive).

With `CCc1cc2c(cc1C(C)=O)C(C)(C)CCC2`, the growth inhibition in assay [1] (setting [7]) was 6% (inactive); in assay [1] (setting [8]) it was 95% (active); in assay [1] (at 50.0 µM), 98.5% (active); in assay [2] (setting [7]), 2% (inactive); in assay [2] (setting [8]), 97% (active); in assay [2] (at 50.0 µM), 98.7% (active). Besides, the growth inhibition is 14% (inactive) in assay [3] (setting [7]); 98% (active) in assay [3] (setting [8]); 98.5% (active) in assay [3] (at 50.0 µM); 11% (inactive) in assay [4] (setting [7]); 97% (active) in assay [4] (setting [8]); 93% (active) in assay [4] (at 50.0 µM). For the same molecule, the growth inhibition in assay [5] (setting [7]) was -3% (inactive); in assay [5] (setting [8]), 96% (active); in assay [5] (at 50.0 µM), 98.7% (active); in assay [6] (setting [7]), 9% (inactive); in assay [6] (setting [8]) it was 98% (active); in assay [6] (at 50.0 µM), 98.7% (active).

Consider `NC(=O)c1cc(Br)cc(Br)c1O`, for which the growth inhibition in assay [1] (setting [7]) was 14% (inactive); in assay [1] (setting [8]), 79% (active); in assay [1] (at 50.0 µM) it was 62.2% (inactive); in assay [2] (setting [7]), -13% (inactive); in assay [2] (setting [8]), 86% (active); in assay [2] (at 50.0 µM), 75.1% (active). In addition, the growth inhibition in assay [3] (setting [7]) was 9% (inactive); in assay [3] (setting [8]) it was 90% (active); in assay [3] (at 50.0 µM), 48.5% (inactive); in assay [4] (setting [7]), 5% (inactive); in assay [4] (setting [8]) it was 87% (active); in assay [4] (at 50.0 µM), 94.5% (active). For the same molecule, the growth inhibition was 1% (inactive) in assay [5] (setting [7]); 77% (active) in assay [5] (setting [8]); 89.8% (active) in assay [5] (at 50.0 µM); -10% (inactive) in assay [6] (setting [7]); 85% (active) in assay [6] (setting [8]); 79.6% (active) in assay [6] (at 50.0 µM).

`NC(=O)N/N=C/c1ccc([N+](=O)[O-])o1`: the growth inhibition in assay [1] (setting [7]) was 2% (inactive); in assay [1] (setting [8]), 73% (active); in assay [1] (at 50.0 µM) it was 32% (inactive) and 46.6% (inactive); in assay [2] (setting [7]), 2% (inactive); in assay [2] (setting [8]) it was 26% (inactive); in assay [2] (at 50.0 µM) it was 13.8% (inactive) and 8.3% (inactive). The growth inhibition in assay [3] (setting [7]) was 4% (inactive); in assay [3] (setting [8]), 34% (inactive); in assay [3] (at 50.0 µM), 56.4% (inactive) and 48% (inactive); in assay [4] (setting [7]) it was 0% (inactive); in assay [4] (setting [8]), 16% (inactive); in assay [4] (at 50.0 µM), 10.1% (inactive) and 26.1% (inactive). For the same molecule, the growth inhibition in assay [5] (setting [7]) is -3% (inactive); in assay [5] (setting [8]), 22% (inactive); in assay [5] (at 50.0 µM) it was 10.6% (inactive) and 51.8% (inactive); in assay [6] (setting [7]), 5% (inactive); in assay [6] (setting [8]), 50% (inactive); in assay [6] (at 50.0 µM), 47.3% (inactive) and 71.3% (active).

Values taken from PubChem BioAssay (NCI).
